Compound activity (PubChem)
Compounds with a hit are over-represented: about 3.4% of the library has one in this group of screens.
PKM2 activator = activators of human pyruvate kinase M2 | P14618 | purified PKM2, Kinase-Glo ATP luminescence, activation; response scale: 0% is enzyme alone, no compound | Potency, µM (top dose mostly 57.5 µM), inactives show at the highest dose activation, hits mostly activators | hit rate 0.34% among 260,000 | AID 1631; also: % is scaled to controls: 0 for no effect and ±100 for the full control effect; nearly all actives have a fitted effect of over 55% in size
Target sequence (P14618 whole entry, looked up): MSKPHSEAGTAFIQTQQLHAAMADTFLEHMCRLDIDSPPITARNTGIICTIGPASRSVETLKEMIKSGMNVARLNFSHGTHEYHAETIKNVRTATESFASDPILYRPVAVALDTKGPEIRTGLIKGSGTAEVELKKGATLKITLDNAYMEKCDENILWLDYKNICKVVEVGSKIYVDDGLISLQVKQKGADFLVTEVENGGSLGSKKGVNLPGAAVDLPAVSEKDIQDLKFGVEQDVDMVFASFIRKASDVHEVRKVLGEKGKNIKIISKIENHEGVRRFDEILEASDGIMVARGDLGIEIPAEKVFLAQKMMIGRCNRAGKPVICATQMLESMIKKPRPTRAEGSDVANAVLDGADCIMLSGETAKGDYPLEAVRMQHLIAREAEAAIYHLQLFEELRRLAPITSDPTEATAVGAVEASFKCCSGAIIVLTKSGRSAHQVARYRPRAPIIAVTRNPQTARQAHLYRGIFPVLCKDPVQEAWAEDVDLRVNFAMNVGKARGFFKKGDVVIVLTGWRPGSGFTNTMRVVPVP
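Purified hPK-M2 (>95% pure) converted ADP (0.1 mM final) to ATP with 0.5 mM PEP in 50 mM imidazole pH7.2, KCl, MgCl2, Tween 20, BSA; 1 h at room temperature. ATP detected by Kinase-Glo luminescence.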
GLS inh = glutaminase GLS (human) inhibition | O94925 | GLS enzymatic activity, qHTS titration | Potency, µM (highest dose often 45.5 µM), inactives show at the top dose activity change, negative = inhibition, usual class: inhibitors | hit rate 0.21% among 410,000; also: % is scaled to controls: 0 for no effect and ±100 for the full control effect
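hKGA in 45 mM KH2PO4 pH 8.2, 0.02% Tween-20 with pin-transferred compounds; 1 mM L-glutamine (stock) plus glutamate oxidase/HRP/Amplex Red coupling added. Fluorescence read initially and after 30 min at RT.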
Mito fusion act = mitochondrial division inhibition or fusion activation; S. cerevisiae fusion-defective mutant growth rescue, CellTiterGlo 48 h; Potency, µM (highest dose often 46.1 µM), inactives show at the highest dose growth rescue (activation), usual class: activators; hit rate 0.23% among 320,000; AID 485298; also: % of control where 0% means no effect; nearly all actives have a fitted effect of over 45% in size
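Compounds are tested for their ability to restore growth of mitochondrial fusion-defective yeast strains at non-permissive 37C in YPEG medium over 48 hours. Viability is quantified by luciferase luminescence.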
GCN5L2 inh = blocks human GCN5L2 histone acetyltransferase; Q92830; GCN5L2 HAT assay, ThioGlo1 CoA-SH fluorescence; Potency, µM (titrated, usually from 58.9 µM), for inactives: at the highest dose activity change, negative = inhibition, most hits filed as inhibitors; hit rate 0.21% among 390,000; also: % is scaled to controls: 0 for no effect and ±100 for the full control effect
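Free CoA generated was detected with ThioGlo1 (50uM) fluorescence at Ex340nm/Em540nm, read immediately and after 20 min at room temperature. Enzyme, 20 nM in HEPES pH 7.5 buffer, saw compounds 15 min before adding 75uM H3(1-25) peptide and 70uM acetyl-CoA.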
VDR inhibitor = blocks the human vitamin D receptor; P11473; Potency, µM, for inactives: max response, negative = inhibition, hits mostly inhibitors; hit rate 0.93% among 400,000; VDR-SRC2-3 peptide fluorescence polarization, 2 h; also: % is scaled to controls: 0 for no effect and ±100 for the full control effect
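Inhibition of the VDR/SRC2-3 peptide interaction is quantified by fluorescence polarization. Compounds (23 nl, pintool) incubate with the reagents for 2 hours at ambient room temperature.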
PLK1 PBD inh = PLK1 (human) polo-box domain binding inhibition. Potency, µM, without a hit: max response, negative = inhibition, usual class: inhibitors. P53350. Plk1 PBD binding of FITC phosphopeptide, fluorescence polarization. hit rate 2.8% among 360,000; also: series mostly up to about 57 µM; % is scaled to controls: 0 for no effect and ±100 for the full control effect; nearly all actives have a fitted effect of over 65% in size
* = called active by the depositor; ? = inconclusive; / = no result given; [ ] = another dose, or the depositor's remark. Calls follow the shape of the dose curve; as a rule, active = well fitted curve in the direction sought with a large enough effect; inconclusive = small, poorly fitted or top-dose-only effect, or another doubt; inactive = no such curve, though single readings can be large; an effect the other way counts as inactive or inconclusive. Potency is read from the fitted curve at half-maximal effect.

SMILES | PKM2 activator | GLS inh | Mito fusion act | GCN5L2 inh | VDR inhibitor | PLK1 PBD inh
Cc1ccc(OCCn2c(=S)[nH]c3ccccc32)c(C(C)C)c1 | -4%[11.5 µM] | 1% | -14% | -10% | ? | -6%
COc1ccc(-c2nonc2NC(=O)c2ccco2)cc1OC | / | 1% | 0% | 1% | -12% | -11%
CCOC(=O)C(CC)Sc1nc2c(c(=O)[nH]c(=O)n2C)n1CCc1ccccc1 (stereo unspecified) | -3% | 9% | 1% | -3% | -21% | 24µM*
COc1ccc(N(CC(=O)N2CCOCC2)S(C)(=O)=O)c(OC)c1 | 0%[11.5 µM] | -21% | 2% | 4% | ? | 21µM*
COc1ccc(C)cc1NC(=O)COCc1cc(-c2ccc(F)cc2)on1 | / | 5% | / | -5% | -7% | /
CC1=NN(Cc2ccccc2)C(=O)C1C(c1ccccc1)C(C#N)C#N (stereo unspecified) | 2% | 6% | -1% | -3% | ? | 24µM*
CCc1cc(=S)n2c([nH]c3ccccc32)c1C#N | -3% | 15% | 7% | 28µM* | ? | ?
Cc1cccc2cc(CN(Cc3ccc(F)cc3)C(=O)N3CCOCC3)c3nnnn3c12 | 1% | 7% | 1% | -5% | -13% | 24µM*
Cc1ccc(F)c(C2C3C=CCCC3(C)C(=O)N2Cc2ccccc2)c1 (stereo unspecified) | / | / | / | / | -15% | /
Cc1cc(C)cc(OC(=O)CS(=O)c2ccc(C(F)(F)F)cc2[N+](=O)[O-])c1 (stereo unspecified) | 9% | -3% | 3% | -9% | 20µM* | ?
Cc1csc(=O)n1CC(=O)Nc1ccc(Cl)cc1F | / | 0% | -2% | -4% | 4% | -4%
S=c1[nH]nc(Cc2ccc(Cl)cc2)o1 | -3% | 2% | -2% | -3% | -15% | 34µM*
O=C(O)CCN1C(=O)/C(=C\c2cccc(OCC(=O)Nc3ccc(Cl)cc3)c2)SC1=S | -1% | 18% | 10% | -6% | 14µM* | 27µM*
COc1cc(/C=C(\C#N)C(=O)Nc2nnc(C(F)(F)F)s2)ccc1OCc1ccc(C(F)(F)F)cc1C(F)(F)F | / | / | -43% | 7.9µM* | ? | /
CCn1cc(/C=C(\NC(=O)c2ccc(OC)c(OC)c2)C(=O)N2CCN(C)CC2)c2ccccc21 | / | -4% | 8% | -9% | ? | 27µM*
O=c1cc(-c2ccc(F)cc2)[nH][nH]1 | -4% | 7% | / | -5% | ? | 4%
Cc1ccc(N=Cc2cccc(O)c2O)c(C)c1 | 13µM* | / | 1% | -20% | 20µM* | /
Cn1c(-c2ccccc2)c(CCO)c2ccccc21 | -12% | 15% | 23% | -1% | 14% | 27µM*
N#Cc1nc(COc2ccccc2)oc1N1CCN(Cc2ccccc2)CC1 | -15% | 0% | 15% | -10% | -13% | 30µM*
Cc1cc(OCC(O)CNC(C)c2ccccc2)ccc1C(C)C (stereo unspecified) | 6% | -9% | -27% | -3% | 1% | 3%
FC(F)(F)c1nc(=S)c2ccccc2[nH]1 | -20% | -19% | 0% | ? | ? | 21µM*
COC(Cn1cc(C)c(=O)[nH]c1=O)OC | -11% | -15% | -4% | -2% | -1% | -1%
COC(=O)C1=Cc2cc(OC)cc([N+](=O)[O-])c2OC1N1CCOCC1 (stereo unspecified) | -1% | -3% | -4% | 1% | 0% | 2%
CC(=O)c1cccc(NC(=O)Cn2nc(C(F)(F)F)c3c2CCC3)c1 | / | 1% | / | 3% | 4% | /
Fc1ccc2c(c1)-c1c(cnc3cc(-c4ccc(Cl)cc4)nn13)CO2 | / | 5% | / | 4% | 7% | /
SMILES | PKM2 activator | GLS inh | Mito fusion act | GCN5L2 inh | VDR inhibitor | PLK1 PBD inh
CCCCOc1cccc(C(=O)Nc2ccc(S(=O)(=O)Nc3cc(C)on3)cc2)c1 | / | 7% | -1% | 0% | 9% | -8%
CCOc1cc(/C=C2/SC(=S)N(CC(=O)O)C2=O)ccc1OC(=O)c1cccs1 | 2% | 21% | 4% | -22% | ? | ?
C[C@@H](NC(=O)c1[nH]cnc1C(=O)Nc1nccs1)c1ccccc1 | / | 0% | 3% | -25% | 6% | -3%
CCn1c(N)c(C(N)=O)sc1=S | 2% | 1% | -1% | -6% | 7% | 27µM*
Cc1cc(C)n(-c2cc(C(=O)O)cc(C(=O)O)c2)n1 | -27% | -12% | 1% | -2% | 10% | -7%
O=c1[nH]cnc(O)c1C1C=CC=CC=C1 | / | ? | / | / | 40µM* | -8%
C=CCN(C(=O)CCC(=O)O)C1CC(=O)N(c2ccc(OCCC)cc2)C1=O (stereo unspecified) | 1% | 61% | 3% | -8% | -21% | 24µM*
Nn1c(SCC(=O)Nc2cccnc2Cl)nnc1-c1ccccc1 | / | -24% | 0% | ? | 79µM* | 4.7µM*
CCOC(=O)c1cccc(NC(=O)Nc2c(C)n(C)n(-c3ccccc3)c2=O)c1 | / | 90% | / | -16% | 8% | /
O=C1CC[C@H](C(=O)N[C@@H]2C[C@H]2c2ccccc2)N1 | / | 19% | / | 0% | 2% | /
COc1ccc(/C=C\c2onc(C)c2S(=O)(=O)N2CCC(C(=O)Nc3ccc(F)cc3F)CC2)cc1 | / | -8% | / | 0% | -11% | /
O=c1cc(-c2ccccc2Cl)oc2c(NS(=O)(=O)c3cc(Cl)cc(Cl)c3O)ccc(O)c12 | -1% | -1% | -7% | 32µM* | 32µM* | 15µM*
O=C(O)c1ccc(-c2ccccc2C(F)(F)F)s1 | / | / | / | -13%[88.6 µM] | 126µM* | /
C=CCN1CCN(C(c2cc(OC)ccc2OC)c2nnnn2CC2CCCO2)CC1 (stereo unspecified) | -16% | -13% | 4% | -12% | -20% | 30µM*
COc1ccc(C2C(C#N)=C(N)Oc3cc(C)n(Cc4ccco4)c(=O)c32)cc1 (stereo unspecified) | 24% | -2% | -1% | -2% | ? | -28%
